The whole screen tested about 5,500 compounds, of which about 2,000 (36%) were called active. Not shown: some 18% with an inconclusive outcome. Rule as the data show it: active = normalized growth mostly below about 0.91 (no sharp cut-off); inconclusive = no clear call, values can overlap the other calls; inactive = mostly above about 0.92. The list shows a part of the results.
Test: chemical genetic growth profiling, strain panel (AID 1159580);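 also: tested at 20 µM; growth read once vehicle control cultures reached saturation at 30 °C; 1 = growth at the plate median or of vehicle wells; lower values mean less growth of the strain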
Conditions: growth OD

Measured: normalized growth

CC(=O)N[C@@H](Cc1c[nH]c2ccccc12)C(N)=O
inactive: S. cerevisiae deletion strains, locus YJR075W, strain HOC1, stronger effect = lower value 0.959 | S. cerevisiae deletion strains, locus YKL009W, strain mrt4, stronger effect = lower value 1.01 | S. cerevisiae deletion strains, locus YKL068W, stronger effect = lower value 0.988 | S. cerevisiae deletion strains, locus YKL085W, strain MDH1 (second series), stronger effect = lower value 1.01 | S. cerevisiae deletion strains, locus YKL085W, strain MDH1, stronger effect = lower value 1.01 | S. cerevisiae deletion strains, locus YKL160W, strain elf1, stronger effect = lower value 1.02 | S. cerevisiae deletion strains, locus YKL190W, strain CNB1, stronger effect = lower value 0.979 | S. cerevisiae deletion strains, locus YKR001C, strain vps1, stronger effect = lower value 1.01 | S. cerevisiae deletion strains, locus YKR026C, strain gcn3, stronger effect = lower value 1.03 | S. cerevisiae deletion strains, locus YKR091W, strain srl3, stronger effect = lower value 1.01 | S. cerevisiae deletion strains, locus YLL001W, strain dnm1, stronger effect = lower value 1.03 | S. cerevisiae deletion strains, locus YLL026W, stronger effect = lower value 1.02 | S. cerevisiae deletion strains, locus YLL041C, strain sdh2, stronger effect = lower value 1.02 | S. cerevisiae deletion strains, locus YLR027C, strain aat2, stronger effect = lower value 1.03 | S. cerevisiae deletion strains, locus YLR039C, strain RIC1, stronger effect = lower value 0.972 | S. cerevisiae deletion strains, locus YLR058C, strain SHM2, stronger effect = lower value 0.993 | S. cerevisiae deletion strains, locus YLR102C, strain apc9, stronger effect = lower value 0.999 | S. cerevisiae deletion strains, locus YLR113W, strain HOG1, stronger effect = lower value 1.01 | S. cerevisiae deletion strains, locus YLR221C, strain rsa3, stronger effect = lower value 0.996 | S. cerevisiae deletion strains, locus YLR258W, strain gsy2, stronger effect = lower value 1.02 | S. cerevisiae deletion strains, locus YLR262C, strain YPT6 (second series), stronger effect = lower value 1.02 | S. cerevisiae deletion strains, locus YLR262C, strain YPT6, stronger effect = lower value 0.938 | S. cerevisiae deletion strains, locus YLR268W, strain sec22, stronger effect = lower value 0.96 | S. cerevisiae deletion strains, locus YLR320W, strain mms22, stronger effect = lower value 1.01 | S. cerevisiae deletion strains, locus YLR330W, strain CHS5, stronger effect = lower value 0.996 | S. cerevisiae deletion strains, locus YLR342W, strain FKS1 (second series), stronger effect = lower value 1.07 | S. cerevisiae deletion strains, locus YLR342W, strain FKS1, stronger effect = lower value 1.05 | S. cerevisiae deletion strains, locus YLR357W, strain rsc2, stronger effect = lower value 1.04 | S. cerevisiae deletion strains, locus YLR370C, strain arc18, stronger effect = lower value 1.02 | S. cerevisiae deletion strains, locus YLR371W, strain rom2, stronger effect = lower value 1.01 | S. cerevisiae deletion strains, locus YLR384C, strain iki3, stronger effect = lower value 1.03 | S. cerevisiae deletion strains, locus YLR418C, strain cdc73, stronger effect = lower value 0.984 | S. cerevisiae deletion strains, locus YML016C, strain PPZ1, stronger effect = lower value 0.995 | S. cerevisiae deletion strains, locus YML032C, strain rad52, stronger effect = lower value 1 | S. cerevisiae deletion strains, locus YML120C, strain ndi1, stronger effect = lower value 1.03 | S. cerevisiae deletion strains, locus YML124C, strain tub3, stronger effect = lower value 1.01 | S. cerevisiae deletion strains, locus YMR058W, strain fet3, stronger effect = lower value 0.997 | S. cerevisiae deletion strains, locus YMR078C, strain ctf18, stronger effect = lower value 1 | S. cerevisiae deletion strains, locus YMR125W, strain sto1, stronger effect = lower value 1.1 | S. cerevisiae deletion strains, locus YMR129W, stronger effect = lower value 1.02 | S. cerevisiae deletion strains, locus YMR205C, strain PFK2, stronger effect = lower value 1.02 | S. cerevisiae deletion strains, locus YMR223W, strain ubp8, stronger effect = lower value 1.01 | S. cerevisiae deletion strains, locus YMR231W, strain pep5, stronger effect = lower value 1.02 | S. cerevisiae deletion strains, locus YMR263W, strain SAP30, stronger effect = lower value 0.955 | S. cerevisiae deletion strains, locus YMR307W, strain GAS1, stronger effect = lower value 1.08 | S. cerevisiae deletion strains, locus YNL067W, strain RPL9B, stronger effect = lower value 0.966 | S. cerevisiae deletion strains, locus YNL071W, strain lat1, stronger effect = lower value 1.01 | S. cerevisiae deletion strains, locus YNL128W, strain TEP1, stronger effect = lower value 0.94 | S. cerevisiae deletion strains, locus YNL153C, strain GIM3, stronger effect = lower value 0.97 | S. cerevisiae deletion strains, locus YNL183C, strain NPR1, stronger effect = lower value 0.914 | S. cerevisiae deletion strains, locus YNL209W, strain ssb2, stronger effect = lower value 1.01 | S. cerevisiae deletion strains, locus YNL233W, strain BNI4, stronger effect = lower value 0.993 | S. cerevisiae deletion strains, locus YNL248C, strain rpa49, stronger effect = lower value 0.992 | S. cerevisiae deletion strains, locus YNL250W, strain rad50, stronger effect = lower value 0.989 | S. cerevisiae deletion strains, locus YNL271C, strain bni1, stronger effect = lower value 0.996 | S. cerevisiae deletion strains, locus YNL298W, strain CLA4, stronger effect = lower value 0.994 | S. cerevisiae deletion strains, locus YNL307C, strain MCK1, stronger effect = lower value 1.02 | S. cerevisiae deletion strains, locus YNL322C, strain KRE1 (second series), stronger effect = lower value 1.03 | S. cerevisiae deletion strains, locus YNL322C, strain KRE1, stronger effect = lower value 0.978 | S. cerevisiae deletion strains, locus YNR049C, strain mso1, stronger effect = lower value 1.02 | S. cerevisiae deletion strains, locus YNR052C, strain pop2, stronger effect = lower value 1.01 | S. cerevisiae deletion strains, locus YOL006C, strain TOP1, stronger effect = lower value 0.943 | S. cerevisiae deletion strains, locus YOL012C, strain htz1 0.796 | S. cerevisiae deletion strains, locus YOL147C, strain pex11, stronger effect = lower value 1 | S. cerevisiae deletion strains, locus YOR001W, strain rrp6, stronger effect = lower value 1.04 | S. cerevisiae deletion strains, locus YOR061W, strain CKA2, stronger effect = lower value 0.969 | S. cerevisiae deletion strains, locus YOR069W, strain VPS5, stronger effect = lower value 1 | S. cerevisiae deletion strains, locus YOR070C, strain gyp1, stronger effect = lower value 1.01 | S. cerevisiae deletion strains, locus YOR080W, strain dia2, stronger effect = lower value 1.03 | S. cerevisiae deletion strains, locus YOR083W, strain WHI5, stronger effect = lower value 1.03 | S. cerevisiae deletion strains, locus YOR106W, strain vam3, stronger effect = lower value 1.01 | S. cerevisiae deletion strains, locus YOR136W, strain idh2, stronger effect = lower value 1.01 | S. cerevisiae deletion strains, locus YOR144C, strain elg1, stronger effect = lower value 0.995 | S. cerevisiae deletion strains, locus YOR184W, strain ser1, stronger effect = lower value 1.02 | S. cerevisiae deletion strains, locus YOR231W, strain MKK1, stronger effect = lower value 1.01 | S. cerevisiae deletion strains, locus YOR265W, strain rbl2, stronger effect = lower value 1.03 | S. cerevisiae deletion strains, locus YOR270C, strain vph1, stronger effect = lower value 1 | S. cerevisiae deletion strains, locus YOR290C, strain snf2, stronger effect = lower value 1.01 | S. cerevisiae deletion strains, locus YOR316C, strain cot1, stronger effect = lower value 1 | S. cerevisiae deletion strains, locus YPL051W, strain arl3, stronger effect = lower value 1.02 | S. cerevisiae deletion strains, locus YPL055C, strain LGE1, stronger effect = lower value 0.932 | S. cerevisiae deletion strains, locus YPL078C, strain atp4, stronger effect = lower value 1.02 | S. cerevisiae deletion strains, locus YPL106C, strain sse1, stronger effect = lower value 1.04 | S. cerevisiae deletion strains, locus YPL240C, strain hsp82, stronger effect = lower value 1.02 | S. cerevisiae deletion strains, locus YPL241C, strain CIN2, stronger effect = lower value 0.989 | S. cerevisiae deletion strains, locus YPL256C, strain CLN2, stronger effect = lower value 0.999 | S. cerevisiae deletion strains, locus YPR119W, strain clb2, stronger effect = lower value 1 | S. cerevisiae deletion strains, locus YPR141C, strain kar3, stronger effect = lower value 0.981 | S. cerevisiae deletion strains, locus YPR163C, strain tif3, stronger effect = lower value 1.01 | S. cerevisiae deletion strains, locus YPR167C, strain met16, stronger effect = lower value 0.991 | S. cerevisiae deletion strains, strain wtn01, stronger effect = lower value 1 | S. cerevisiae strains, strain wild type, stronger effect = lower value 0.995

Reference: PubChem BioAssay AID1159580 (chemical genetic matrix, 2015)
